# Data taken from PubChem BioAssay (EPA / NIEHS).
# Inconclusive results are not listed. Calls of active or inactive are those of the source. How the source made its calls, unless noted: active means hit-call score of the fitted dose curve at least 0.9, where 1 is the maximum; inconclusive means response in the unintended direction; inactive means score below 0.9.
# What was measured:
# [1] = CCTE_Shafer_MEA_acute_spike_number: CCTE's Neural Acute Assay for Total Number of Spikes, Shafer Lab (AID 2284008; active means hit-call score of the fitted dose curve at least 0.9, where 1 is the maximum; inactive means score below 0.9;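 on AC50: curve fitted for decrease in spike count so AC50 reflects inhibitors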)
# Summary of the method: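 Total spike count from 40 min recordings before and during compound exposure (0.03-40 uM), given as per-well percent change. Cortical cultures from rat, DIV 13 or 15, 37 C; adaptive detection threshold 8x rms noise.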
# [2] = CCTE_Shafer_MEA_acute_firing_rate_mean: CCTE's Neural Acute Assay for Mean Firing Rate, Shafer Lab (AID 2284009; active means hit-call score of the fitted dose curve at least 0.9, where 1 is the maximum; inactive means score below 0.9;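 further: analyzed for loss of signal so actives lower firing rate relative to DMSO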)
# Summary of the method: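 Spontaneous spiking of primary rat cortical networks, DIV 13/15, 37 C. Compound 0.03-40 uM, n ≥3 wells; 40 min baseline vs 40 min treated. Endpoint fitted in loss-of-signal direction against DMSO.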
# [3] = target: Nucleoli Translocation, AR (gene 367) (UniProt P10275); experiment: UPITT_HCI_U2OS_AR_TIF2_Nucleoli_Antagonist: University of Pittsburgh U2OS Androgen Receptor-Transcriptional Intermediary Factor 2 (AR-TIF2) Antagonism High Content Imaging Assay for Nucleoli Translocation (AID 2283997)
# Summary of the method: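 An antagonist-mode imaging screen: engineered U2OS (AR-RFP, TIF2-GFP) exposed to 20 uM compound, 0.2% DMSO. Activity reflects nucleolar red fluorescence change relative to DHT baseline.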
# [4] = target: Nucleoli Translocation, AR (gene 367) (UniProt P10275); experiment: UPITT_HCI_U2OS_AR_TIF2_Nucleoli_Agonist: University of Pittsburgh U2OS Androgen Receptor-Transcriptional Intermediary Factor 2 (AR-TIF2) Agonism High Content Imaging Assay for Nucleoli Translocation (AID 2283998)
# Summary of the method: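 Nucleolar translocation of AR-RFP, with TIF2-GFP coexpressed in human osteosarcoma U2OS, imaged by high-content fluorescence. Compounds tested singly at 20 uM final, confirmed in triplicate, then titrated 0.195–50 uM final; gain-of-signal relative to DMSO.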
# [5] = target: Ratio of Nucleoli Translocation and Cytoplasm, AR (gene 367) (UniProt P10275); experiment: UPITT_HCI_U2OS_AR_TIF2_Nucleoli_Cytoplasm_Ratio_Antagonist: University of Pittsburgh U2OS Androgen Receptor-Transcriptional Intermediary Factor 2 (AR-TIF2) Antagonism High Content Imaging Assay for Ratio of Nucleoli Translocation and Cytoplasm (AID 2283999);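 further: antagonists lower the DHT-driven ratio of nucleolar to cytoplasmic red signal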
# Summary of the method: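 High-content imaging of red fluorescence ratio, nucleoli versus cytoplasm, in U2OS expressing AR-RFP and TIF2-GFP, fitted relative to DHT. Compounds tested once at 20 uM final, then 0.195 to 50 uM final in serial dilution.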
# [6] = target: Ratio of Nucleoli Translocation and Cytoplasm, AR (gene 367) (UniProt P10275); experiment: UPITT_HCI_U2OS_AR_TIF2_Nucleoli_Cytoplasm_Ratio_Agonist: University of Pittsburgh U2OS Androgen Receptor-Transcriptional Intermediary Factor 2 (AR-TIF2) Agonism High Content Imaging Assay for Ratio of Nucleoli Translocation and Cytoplasm (AID 2284000);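 further: hits raise the red nucleolar to cytoplasm ratio above vehicle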
# Summary of the method: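 Primary screen at 20 uM final (0.2% DMSO), then triplicate confirmation and dose-response from 0.195 to 50 uM final (0.5% DMSO). Cells: U2OS with AR-RFP and TIF2-GFP. Endpoint is the nucleoli/cytoplasm red-fluorescence ratio, gain-of-signal vs DMSO.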
# DIO1 (gene 1733) = experiment: CCTE_GLTED_hDIO1: CCTE's human Deiodinase 1 (DIO1) Inhibition Assay, Great Lakes Toxicology and Ecology Division (GLTED) Lab (AID 2283987);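 further: isolated human DIO1 enzyme in a cell-free setup rather than cells; enzyme activity read as free iodide liberated from substrate via Sandell-Kolthoff colorimetry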
# Summary of the method: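 Inhibition read as reduced iodide release: after 3 h of human DIO1 with chemical, free iodide is quantified colorimetrically (Sandell-Kolthoff cerium/arsenic reaction). Triplicate plates, DMSO baseline.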
# Ratio of Nucleoli Translocation and Cytoplasm, AR (gene 367), sequence (P10275 whole entry, looked up): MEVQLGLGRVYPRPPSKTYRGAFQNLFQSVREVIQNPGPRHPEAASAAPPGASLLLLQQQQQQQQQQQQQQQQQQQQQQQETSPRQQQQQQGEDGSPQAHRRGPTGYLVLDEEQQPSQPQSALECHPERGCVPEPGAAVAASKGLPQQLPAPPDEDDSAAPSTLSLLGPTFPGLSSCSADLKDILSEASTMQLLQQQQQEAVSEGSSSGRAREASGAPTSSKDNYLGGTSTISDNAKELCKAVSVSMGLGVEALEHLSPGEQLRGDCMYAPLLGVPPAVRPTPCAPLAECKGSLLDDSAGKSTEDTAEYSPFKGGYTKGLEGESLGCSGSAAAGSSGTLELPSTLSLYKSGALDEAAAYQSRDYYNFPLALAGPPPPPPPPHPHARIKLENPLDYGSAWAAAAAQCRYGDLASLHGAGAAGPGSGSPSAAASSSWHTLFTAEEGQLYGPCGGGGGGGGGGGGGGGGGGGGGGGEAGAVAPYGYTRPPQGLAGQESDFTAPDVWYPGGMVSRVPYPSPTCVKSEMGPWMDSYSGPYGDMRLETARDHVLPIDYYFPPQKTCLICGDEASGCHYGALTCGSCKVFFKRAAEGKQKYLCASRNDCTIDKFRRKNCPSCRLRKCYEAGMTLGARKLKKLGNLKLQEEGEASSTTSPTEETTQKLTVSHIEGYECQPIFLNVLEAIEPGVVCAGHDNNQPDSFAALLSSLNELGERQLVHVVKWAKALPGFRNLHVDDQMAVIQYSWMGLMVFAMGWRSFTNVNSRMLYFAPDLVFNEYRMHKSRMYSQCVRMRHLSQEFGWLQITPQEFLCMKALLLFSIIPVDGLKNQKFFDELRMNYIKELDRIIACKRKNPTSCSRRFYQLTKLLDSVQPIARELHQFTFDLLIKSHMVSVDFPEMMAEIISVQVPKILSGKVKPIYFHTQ
# Nucleoli Translocation, AR (gene 367), sequence (P10275 whole entry, looked up): as above
compound,measurement,setting,value
CCC(C)c1ccccc1O (stereo not given),AC50,[1],2.06 µM (active)
same,AC50,[2],2.06 µM (active)
CCCCCc1ccc(O)cc1,AC50,[3],31.9 µM (active)
same,AC50,[4],39.1 µM (active)
same,AC50,[5],86.1 µM (active)
same,outcome,[6],inactive
COc1cc([N+](=O)[O-])ccc1N,outcome,[3],inactive
same,outcome,[5],inactive
same,outcome,[6],inactive
O=C(CCCN1CCC(O)(c2ccc(Cl)cc2)CC1)c1ccc(F)cc1,AC50,[1],1.7 µM (active)
same,AC50,[2],1.78 µM (active)
Cc1cc(C(=C2C=CC(=Nc3ccc(S(=O)(=O)O)cc3)C=C2)c2ccc(Nc3ccc(S(=O)(=O)O)cc3)cc2)cc(S(=O)(=O)O)c1N,outcome,[3],inactive
same,outcome,[5],inactive
same,outcome,[6],inactive
CCCCCCc1ccc(N)cc1,outcome,[3],inactive
same,outcome,[4],inactive
same,outcome,[5],inactive
same,AC50,[6],78.4 µM (active)
O=C1NS(=O)(=O)c2ccccc21,AC50,[1],0.00978 µM (active)
same,AC50,[2],0.00978 µM (active)
CCCCCCCCCC=CCC1CC(=O)OC1=O (stereo not given),AC50,DIO1 (gene 1733),31.9 µM (active)
same,outcome,[3],inactive
same,outcome,[6],inactive
Oc1c(Cl)cc(Cl)cc1Sc1cc(Cl)cc(Cl)c1O,outcome,[1],inactive
same,outcome,[2],inactive
O=P(O)(O)CCC(F)(F)C(F)(F)C(F)(F)C(F)(F)C(F)(F)C(F)(F)C(F)(F)C(F)(F)F,AC50,DIO1 (gene 1733),182 µM (active)
CCCCCCC(C)(C)C(=O)O,outcome,[3],inactive
same,outcome,[4],inactive
same,outcome,[5],inactive
same,outcome,[6],inactive
N=C(N)c1ccc(OCCCCCOc2ccc(C(=N)N)cc2)cc1,outcome,[1],inactive
same,outcome,[2],inactive
CCCCc1ccc2ccccc2c1S(=O)(=O)O,outcome,[4],inactive
same,outcome,[5],inactive
same,outcome,[6],inactive
NC(=NCCCCCCN=C(N)/N=C(\N)Nc1ccc(Cl)cc1)/N=C(\N)Nc1ccc(Cl)cc1,AC50,DIO1 (gene 1733),21.3 µM (active)
same,AC50,[3],16.5 µM (active)
same,outcome,[4],inactive
same,AC50,[5],11.6 µM (active)
same,outcome,[6],inactive
